Measured values: PubChem BioAssay (NCATS)
Values joined by “and” are separate entries in the source; they are usually repeats but may differ in a detail not shown here. Equal entries are not always repeated. Results filed as inconclusive are left out. Where a call stands in place of a potency, no number is given. A number with no mark means an inactive call. Active and inactive are the calls of the source. Calls follow the shape of the dose curve; as a rule, active = well fitted cell-killing curve with a large enough effect; inconclusive = small, poorly fitted or top-dose-only effect, or effect the other way; inactive = no such curve, though single readings can be large or run the other way.

How the values were obtained:
[1] = Viability qHTS for spleen associated tyrosine kinase inhibitor (SYKi) naive MV4-11 cells (AID 1963823); also: nearly all actives have a fitted effect of over 40% in size
Summary of the method: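 Cells: MV4-11, SYK inhibitor naive, 500 per well. Treatment: library compounds, 72 hr, 37 C, 5% CO2. Read-out: CellTiter-Glo luminescence after 10 min RT.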

[2] = Viability qHTS for spleen associated tyrosine kinase inhibitor (SYKi) drug resistant MV4-11 cells (AID 1963824); also: nearly all actives have a fitted effect of over 35% in size
Summary of the method: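 CellTiter-Glo luminescence, read 10 min after reagent addition, reports viability after a 72 hr compound exposure. Cells are an MV4-11 line made resistant to SYK inhibition, seeded at 500 per well onto compound-containing plates.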
Potency is read from the fitted curve at half-maximal effect.

SMILES | Potency [1] | Potency [2] | viability (% of control) [1] | viability, % of control [2]
O=C(c1c(F)ccc(NS(=O)(=O)N2CC[C@@H](F)C2)c1F)c1c[nH]c2ncc(-c3cnc(C4CC4)nc3)cc12 | 6.51 µM (active) | 8.2 µM (active) |  | 
O=C1OC(/C=C/c2ccccc2)=NC/1=C\c1cccnc1 | inactive | inactive |  | 
O=C(c1cn(Cc2cncn2Cc2ccc(Br)cc2)cc1-c1cccc2ccccc12)N1CCOCC1 | 0.82 µM (active) | 1.64 µM (active) |  | 
Nc1ncnc2c1c(-c1ccc(Oc3ccccc3)cc1)cn2C1CCCC1 | 0.366 µM (active) | 1.03 µM (active) |  | 
CC(=O)OC/C(=C/C(=O)O)CC[C@@H]1C(C)=CC(=O)[C@@H]2C(C)(C)CCC[C@@]12C | inactive | inactive |  | 
C=C1C(=O)O[C@@H]2/C=C(\C)CC/C=C(\C)CC[C@@H]12 | 7.31 µM (active) | 2.59 µM (active) |  | 
C[C@@H]1O[C@@H](OC[C@H]2O[C@@H](OCc3ccccc3)[C@H](O)[C@@H](O)[C@@H]2O)[C@H](O)[C@H](O)[C@H]1O | inactive | inactive |  | 
Cc1c(NC(=O)c2cc3c(s2)CCCC3)cccc1-c1cn(C)c(=O)c(Nc2ccc(C3C(=O)N(C)CCN3C)cc2)n1 (stereo not given) | 20.6 µM (active) and 20.9 µM (active) | 7.31 µM (active) and 16.6 µM (active) |  | 
O=C(Cc1ccc(-c2ccccc2)cc1)NC1CCC1 | inactive | inactive |  | 
C=C1C[C@]23C[C@H]1CC[C@H]2C1=C[C@H]2OC(=O)[C@@](C)([C@H]1[C@@H]3C(=O)O)[C@H]2O | inactive | inactive |  | 
CC(=O)c1ccc(O[C@@H]2OC[C@@H](O)[C@H](O)[C@H]2O[C@]2(CO)O[C@H](CO)[C@@H](O)[C@@H]2O)c(O)c1 | inactive | inactive |  | 
O=C(OCc1ccccc1O[C@@H]1O[C@H](CO)[C@@H](O)[C@H](O)[C@H]1O)C1(O)C=CCCC1O (stereo not given in full) | inactive | inactive |  | 
CCC1=C(C)C(=O)C(C)CC12C(=O)CCC2C(=O)O (stereo not given) | inactive | inactive |  | 
C[C@@H]1O[C@@H](O[C@@H]2[C@@H](O)[C@H](O[C@H]3CC[C@@]4(C)C(CC[C@]5(C)C4CC=C4[C@@H]6CC(C)(C)CC[C@]6(C(=O)O[C@@H]6O[C@H](CO)[C@@H](O)[C@H](O)[C@H]6O)CC[C@]45C)C3(C)C)O[C@H](C(=O)O)[C@H]2O)[C@H](O)[C@H](O)[C@H]1O (stereo not given in full) |  |  | 80.6% [at 9.25 µM] | 81.8% [at 9.25 µM]
C/C=C(/C)C(=O)OC1CC(C)(C)CC2C3=CCC4C5(C)CCC(OC6OC(C)C(OC7OC(C(=O)O)C(O)C(OC8OC(CO)C(O)C(O)C8OC8OC(CO)C(O)C(O)C8O)C7O)C(O)C6O)C(C)(C)C5CCC4(C)C3(C)C(OC(=O)/C=C/C=C/C=C/CCC)C(OC(C)=O)C12CO (stereo not given) |  |  | 68.8% [at 9.25 µM] | 73.3% [at 9.25 µM]
Cc1cc(C(=O)N2Cc3cnn(C)c3Nc3ccccc32)ccc1CNC(=O)N1CCC[C@H]1C(=S)N1CCCN(C)CC1 | inactive | inactive |  | 
Clc1ccc(Nc2nc3ccccc3c3nc(C4CCCCC4)[nH]c23)cc1Cl | 18.4 µM (active) | 8.2 µM (active) |  | 
O=C(O)CC1CCC(c2ccc(NC(=O)c3nnc(Nc4ccc(F)c(F)c4)o3)cc2)CC1 (stereo not given) | inactive | inactive |  | 
CCCOC(c1cc2nccc(C(=O)O)c2[nH]1)c1ccccc1Cl (stereo not given) | inactive | inactive |  | 
O=C(NC(NC(=S)Nc1ccc(F)c([N+](=O)[O-])c1)C(Cl)(Cl)Cl)C(c1ccccc1)c1ccccc1 (stereo not given) | 3.26 µM (active) | 3.26 µM (active) |  | 
Nc1ccc(-n2nc(C(F)(F)F)cc2C(F)(F)F)cc1 | inactive | inactive |  | 
Cc1ccc(NS(=O)(=O)c2cc3c(cc2NC(C)CO)NC(=O)CC3)cc1C (stereo not given) | 12.9 µM (active) | 10.2 µM (active) |  | 
NC[C@@H]1O[C@@H](O[C@@H]2[C@@H](O[C@@H]3O[C@H](CO)[C@@H](O)[C@H]3O)[C@H](O)[C@@H](N)C[C@H]2N)[C@@H](N)[C@H](O)[C@H]1O |  |  | 88.1% [at 9.25 µM] | 93.2% [at 9.25 µM]
C=C[C@H]1[C@H](O[C@@H]2O[C@H](CO)[C@@H](O)[C@H](O)[C@H]2O)OC=C2C(=O)N3Cc4c([nH]c5ccccc5c4=O)[C@@H]3C[C@H]21 | inactive | inactive |  | 
CC(C)=CC[C@H]1O[C@]2(O)C([C@H]3CCC4[C@@]5(C)CC[C@H](O[C@@H]6O[C@H](CO)[C@H](O)[C@H](O[C@@H]7O[C@H](CO)[C@@H](O)[C@H](O)[C@H]7O)[C@H]6O[C@@H]6O[C@@H](C)[C@H](O)[C@@H](O)[C@H]6O)C(C)(C)C5CC[C@@]4(C)[C@]3(C)[C@H]2O)[C@@]1(C)O (stereo not given in full) |  |  | 84.2% [at 9.25 µM] | 80.7% [at 9.25 µM]
